# Hit rate of the full screen: of about 310,000 compounds, about 1,000 (0.32%) were called active. How the calls were made is not given here. A selection follows. Results with a measured potency or affinity are listed apart.
# Experiment: Inhibition of PhoP regulon, Salmonella typhi GFP reporter cells, confirmation, 4 h (AID 1850);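 further: 0% = induced wells with vehicle and 100% = uninduced wells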
# Conditions: Salmonella Typhi PhoP-promoter GFP reporter, fluorescence, at 50 µM, hits give high values
row,Compound,inhibition
1,O=C(COC(=O)CCN=C1NS(=O)(=O)c2ccccc21)NC1CCCCCCC1,2.68% (inactive)
2,COc1cccc(NC(=S)NC(=O)Cc2ccc(Cl)cc2)c1,-3.77% (inactive)
3,COC(=O)N/N=C/c1ccc([N+](=O)[O-])o1,10.7% (inactive)
4,CCOC(=O)N/N=C/c1ccc(C)o1,-0.31% (inactive)
5,Cc1ccc2c(c1)C(=O)CC(O)(C(F)(F)F)O2 (stereo not drawn),-10.7% (inactive)
6,O=C(Nc1ccccc1)c1ccc(OC(=O)c2cc3ccccc3o2)cc1,1.84% (inactive)
7,COc1ccc(OC(=O)c2cc3ccccc3o2)cc1,3.29% (inactive)
8,CC(=O)Nc1cccc(C(=O)Nc2cccnc2)c1,5.55% (inactive)
9,CC(=O)OCC1OC(n2cc(F)c(=O)[nH]c2=O)C(OC(C)=O)C1OC(C)=O (stereo not drawn),-1.38% (inactive)
10,Nc1cn(C2OC(CO)C(O)C2O)c(=O)[nH]c1=O (stereo not drawn),5.11% (inactive)
11,COc1ccccc1N1CCN(c2ccc(Cl)nn2)CC1,8.78% (inactive)
12,Cc1ccc(C(=O)N/C(=C\c2ccccc2)C(=O)NCCCn2ccnc2)cc1,-1.23% (inactive)
13,NC1=NC[C@@H](Cc2ccc(O)cc2)N1CCC12CC3CC(CC(C3)C1)C2,-4.88% (inactive)
14,NC1=NC[C@H](Cc2ccc(O)cc2)N1CCc1cccc(F)c1,-13.5% (inactive)
15,NCCCC[C@H]1CN=C(N)N1CCC12CC3CC(CC(C3)C1)C2,27.2% (inactive)
16,NC1=NC[C@@H](Cc2ccc(O)cc2)N1CCc1cccc2ccccc12,-7.1% (inactive)
17,COc1ccccc1N1CCN(C(=O)Cn2nc(C(F)(F)F)c3c2CCC3)CC1,-10.5% (inactive)
18,COc1cccc(C(=O)Nc2ccc(NC(=O)Cc3ccccc3)cc2)c1,-3.24% (inactive)
19,CC(NCc1ccncc1)C12CC3CC(CC(C3)C1)C2 (stereo not drawn),2.47% (inactive)
20,CC(CC12CC3CC(CC(C3)C1)C2)NCc1ccccc1O (stereo not drawn),0.38% (inactive)
21,NS(=O)(=O)c1cccc(NC(=O)CC23CC4CC(C2)CC(CC(=O)Nc2cccc(S(N)(=O)=O)c2)(C4)C3)c1,4.03% (inactive)
22,c1ccc(CNc2nc(-c3cccs3)nc3ccccc23)cc1,-0.13% (inactive)
23,c1ccc(CN2CCC(Nc3ncnc4sccc34)CC2)cc1,-4.42% (inactive)

row,Compound,inhibition
1,c1ccc(CN2CCC(Nc3nc(-c4cccnc4)nc4ccccc34)CC2)cc1,1.57% (inactive)
2,c1ccc(-c2nc(NC3CCCC3)c3ccccc3n2)cc1,3.11% (inactive)
3,O=C1N(CN2CCC3(CC2)OCCO3)c2ccccc2C12OCCCO2,1.71% (inactive)
4,Cc1ccc(NC(=O)N2CCN(c3ncccc3C(F)(F)F)CC2)cc1,1.6% (inactive)
5,C=CCNC(=O)C1CC(=O)N(c2ccc(OCc3ccccc3Cl)cc2)C1 (stereo not drawn),0.85% (inactive)
6,COc1ccc(C2NC(=O)Cc3cc(OC)c(OC)cc32)cc1OC (stereo not drawn),-3.77% (inactive)
7,Nc1ccc(C(=O)OCc2nc3c(ccc4ccccc43)[nH]2)cc1,0.78% (inactive)
8,CN(C)CCNc1oc(COc2ccc(Cl)cc2)nc1C#N,8.61% (inactive)
9,Cc1cccc(OCc2nc(C#N)c(NCCN(C)C)o2)c1,-1.98% (inactive)
10,Cc1ccc(S(=O)(=O)N2CCCC(C(=O)NCCc3ccc(S(N)(=O)=O)cc3)C2)cc1 (stereo not drawn),-14.1% (inactive)
11,COc1ccc(-c2cc(C(=O)N(C)Cc3ccccc3F)c3ccccc3n2)cc1OC,-13.2% (inactive)
12,CCCn1nnc(NC(=S)NC(=O)/C=C/c2ccco2)n1,-16% (inactive)
13,Cc1nn(-c2nc3ccccc3[nH]2)c(=O)c2ccccc12,-19.2% (inactive)
14,CC1=NN(c2nc3ccccc3[nH]2)C(=O)/C1=C/N(C)C,-13.6% (inactive)
15,CN1CC(C(=O)c2ccc(F)cc2)C(c2c(F)cccc2Cl)C1 (stereo not drawn),7.43% (inactive)
16,CCOC(=O)c1ccccc1NC(=O)CSc1nnc(C(C)C)n1CC,1.44% (inactive)
17,CC(C)C[C@H](NC(=O)NCc1ccccc1Cl)C(=O)O,2.59% (inactive)
18,Cc1ccc2c(c1)c1c(n2CC(O)CNC(CO)(CO)CO)CCCC1 (stereo not drawn),-13.1% (inactive)
19,Cc1ccc2c(c1)c1c(n2CC(O)CN2CCOCC2)CCCC1 (stereo not drawn),5.45% (inactive)
20,Cc1ccc2c(c1)c1c(n2CC(O)CN2CCCCCC2)CCCC1 (stereo not drawn),-2.65% (inactive)
21,Cc1ccc2c(c1)c1c(n2CC(O)CNC2CCCC2)CCCC1 (stereo not drawn),14.4% (inactive)
22,Cc1cc(C(=O)COC(=O)c2ccc(N)cc2)c(C)n1-c1c(C)n(C)n(-c2ccccc2)c1=O,-9.39% (inactive)
23,CSc1nc(N2CCOCC2)cc(N2CCOCC2)n1,2.38% (inactive)

row,Compound,inhibition
1,COc1ccc(Br)c(C(=O)NC2CCCC2)c1,2.12% (inactive)
2,CCC(CC)C(=O)NCc1ccc(OC)cc1,22.8% (inactive)
3,O=C1CN(C(=O)/C=C/c2cccc(Cl)c2)c2ccccc2N1,8.09% (inactive)
4,O=C(CS(=O)(=O)c1ccc(F)cc1)NCc1ccccc1,-1.23% (inactive)
5,OCc1cn(-c2ccccc2)nc1-c1ccc(-c2nn(-c3ccccc3)cc2CO)cc1,-10.8% (inactive)
6,Cc1ccc(-c2nn(-c3ccccc3)cc2CSC(=N)N)cc1,17.4% (inactive)
7,CNC(=O)NC(=O)COC(=O)c1ccccc1OCc1ccccc1,0.41% (inactive)
8,CC(=O)N1CCC(=NNc2ccnc3cc(Cl)ccc23)CC1,0.99% (inactive)
9,Oc1ccc(Nc2ccnc3cc(Cl)ccc23)cc1,-4.09% (inactive)
10,CCOC(=O)N1CCN(c2ccnc3cc(Cl)ccc23)CC1,-0.34% (inactive)
11,Oc1ccc(/C=N/Nc2ccnc3cc(Cl)ccc23)c(O)c1,-3.01% (inactive)
12,C/C(=N\Nc1cccc2cccnc12)c1ccc(N)cc1,10.3% (inactive)
13,C/C(=N/Nc1ccnc2cc(Cl)ccc12)c1ccc(O)cc1,-22.6% (inactive)
14,Cc1noc(C)c1C(=O)NCCC1=CCCCC1,1.2% (inactive)
15,Cn1nnnc1SCCNC(=O)C1CCC(=O)N(Cc2ccc(Cl)cc2)C1 (stereo not drawn),-10.8% (inactive)
16,COc1ccc(NC(=O)C2CC(c3ccc(Cl)cc3)=NO2)cc1 (stereo not drawn),7.66% (inactive)
17,COc1ccc(OCC(O)CNC(C)c2ccccc2)cc1 (stereo not drawn),1.46% (inactive)
18,NCC(O)COCCC12CC3CC(CC(C3)C1)C2 (stereo not drawn),-0.98% (inactive)
19,CC(C)c1ccc(OCC(O)CNC(C)c2ccccc2)cc1 (stereo not drawn),1.07% (inactive)
20,Cc1ccc(OCC(O)CNC(C)c2ccccc2)cc1C (stereo not drawn),-6.36% (inactive)
21,COc1cccc(OCC(O)CNC(C)c2ccccc2)c1 (stereo not drawn),6.91% (inactive)
22,CC(NCC(O)COCc1ccc(Cl)cc1)c1ccccc1 (stereo not drawn),-6.47% (inactive)
